The values that follow come from PubChem BioAssay.

Assay [1] concerns Plasmodium falciparum Sir2 (PF13_0152, Sir2A). The assay can be described thus: Plasmodium falciparum Sir2A binding compounds – biochemical, small-molecule microarray, 635 nm fluorescence, primary screen (AID 1098).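 Note: score merges spot fluorescence intensity with its signal-to-noise ratio.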 The conditions noted are these: fluorescence 635 nm, higher = more signal.
A short description of assay [2]: probe aDKK1 binding to arrayed compounds – biochemical, biotinylated probe, 635/667 nm fluorescence, primary screen (AID 1099).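 Note: score merges 667nm spot fluorescence with signal to noise across triplicate slides; reference of the scale not given here.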 The conditions noted are these: small-molecule microarray, higher = more signal.
The nature of assay [3]: probe aCHRDL2 binding to arrayed compounds – biochemical, biotinylated probe, 635/667 nm fluorescence, primary screen (AID 1100). The conditions noted are these: small-molecule microarray, higher = more signal.
Assay [4] is described as follows: change in splice reporter luminescence, either direction, cell-based, HEK293, spliceosome inhibition project, primary screen (AID 1101).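 Note: HEK293 cells carrying a splicing-competent luciferase reporter gene; test concentration not given here.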 The conditions noted are these: HEK293 splicing luciferase reporter, 24 h, higher = more signal, called active from +8 up or from −8 down.
Assay [5] deals with Fibroblast growth factor 10 (Homo sapiens) (UniProt O15520). Nature of the assay: compounds binding fibroblast growth factor 10 – biochemical, small-molecule microarray, 635 nm fluorescence, primary screen (AID 1102). The conditions noted are these: FGF10 binding, fluorescence 635 nm, higher = more signal.
Sequence of Fibroblast growth factor 10 (Homo sapiens) (O15520 whole entry, looked up): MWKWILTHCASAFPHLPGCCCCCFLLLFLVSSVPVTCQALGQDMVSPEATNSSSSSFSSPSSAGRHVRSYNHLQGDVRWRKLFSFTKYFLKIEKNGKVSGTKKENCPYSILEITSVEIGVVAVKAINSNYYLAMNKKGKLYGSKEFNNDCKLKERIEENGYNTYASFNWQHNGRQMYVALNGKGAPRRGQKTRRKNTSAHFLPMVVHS
Assay [6] relates to glycogen synthase kinase-3 (GSK3A per assay name; protocol says GSK3B). The assay can be described thus: compounds binding glycogen synthase kinase-3 – biochemical, small-molecule microarray, 635 nm fluorescence, GSK3A, primary screen (AID 1103). Note: the record names both GSK3A and GSK3B. The conditions noted are these: fluorescence 635 nm, higher = more signal.
Assay [7] addresses Epidermal growth factor receptor (Homo sapiens) (UniProt P00533). The assay can be described thus: compounds binding epidermal growth factor receptor – biochemical, small-molecule microarray, 635 nm fluorescence, primary screen (AID 1104).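 Note: score merges 667 nm emission intensity with spot signal to noise over triplicate slides.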 The conditions noted are these: EGFR binding, higher = more signal.
Assay [8] addresses Follistatin-related protein 3 (Homo sapiens) (UniProt O95633). Nature of the assay: compounds binding follistatin-related protein 3 – biochemical, small-molecule microarray, 635 nm fluorescence, primary screen (AID 1105).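 Note: score merges emission near 667 nm and signal to noise per printed spot across three slides.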 The conditions noted are these: FSTL3 binding, higher = more signal.
The target in assay [9] is Dickkopf-related protein 1 (Homo sapiens) (UniProt O94907). Nature of the assay: small molecules binding DKK1 protein – biochemical, small-molecule microarray, 635 nm fluorescence scan, primary screen (AID 1106).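 Note: score merges emission near 667 nm with signal to noise over three replicate slides.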 The conditions noted are these: higher = more signal.
Sequence of Dickkopf-related protein 1 (Homo sapiens) (O94907 whole entry, looked up): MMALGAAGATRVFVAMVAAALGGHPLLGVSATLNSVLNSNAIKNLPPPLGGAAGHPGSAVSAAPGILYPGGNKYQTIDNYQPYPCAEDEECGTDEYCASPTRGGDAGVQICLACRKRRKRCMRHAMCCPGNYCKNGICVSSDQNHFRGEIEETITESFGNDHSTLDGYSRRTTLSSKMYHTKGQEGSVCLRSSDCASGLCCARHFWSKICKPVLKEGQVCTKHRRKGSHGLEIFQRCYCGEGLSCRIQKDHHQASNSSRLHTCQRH
In assay [10] the test system is Inhibin beta A chain (activin A). Nature of the assay: small molecules binding activin A – biochemical, small-molecule microarray, 635 nm fluorescence scan, primary screen (AID 1107).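 Note: mouse activin A protein probed at 4.33 µg/mL on printed slides; score merges bound-protein fluorescence near 667 nm with spot signal-to-noise.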 The conditions noted are these: INHBA, higher = more signal.

The structures appear in SMILES notation. Calls of active or inactive are those of the source.

Sequence of Follistatin-related protein 3 (Homo sapiens) (O95633 whole entry, looked up): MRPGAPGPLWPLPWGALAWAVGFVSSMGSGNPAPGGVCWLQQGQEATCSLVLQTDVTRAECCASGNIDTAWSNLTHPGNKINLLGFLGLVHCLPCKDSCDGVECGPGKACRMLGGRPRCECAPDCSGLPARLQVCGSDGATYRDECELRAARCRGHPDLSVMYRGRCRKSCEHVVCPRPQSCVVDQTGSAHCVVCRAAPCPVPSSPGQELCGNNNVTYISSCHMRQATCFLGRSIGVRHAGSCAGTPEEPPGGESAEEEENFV
Sequence of Epidermal growth factor receptor (Homo sapiens) (P00533 whole entry, looked up): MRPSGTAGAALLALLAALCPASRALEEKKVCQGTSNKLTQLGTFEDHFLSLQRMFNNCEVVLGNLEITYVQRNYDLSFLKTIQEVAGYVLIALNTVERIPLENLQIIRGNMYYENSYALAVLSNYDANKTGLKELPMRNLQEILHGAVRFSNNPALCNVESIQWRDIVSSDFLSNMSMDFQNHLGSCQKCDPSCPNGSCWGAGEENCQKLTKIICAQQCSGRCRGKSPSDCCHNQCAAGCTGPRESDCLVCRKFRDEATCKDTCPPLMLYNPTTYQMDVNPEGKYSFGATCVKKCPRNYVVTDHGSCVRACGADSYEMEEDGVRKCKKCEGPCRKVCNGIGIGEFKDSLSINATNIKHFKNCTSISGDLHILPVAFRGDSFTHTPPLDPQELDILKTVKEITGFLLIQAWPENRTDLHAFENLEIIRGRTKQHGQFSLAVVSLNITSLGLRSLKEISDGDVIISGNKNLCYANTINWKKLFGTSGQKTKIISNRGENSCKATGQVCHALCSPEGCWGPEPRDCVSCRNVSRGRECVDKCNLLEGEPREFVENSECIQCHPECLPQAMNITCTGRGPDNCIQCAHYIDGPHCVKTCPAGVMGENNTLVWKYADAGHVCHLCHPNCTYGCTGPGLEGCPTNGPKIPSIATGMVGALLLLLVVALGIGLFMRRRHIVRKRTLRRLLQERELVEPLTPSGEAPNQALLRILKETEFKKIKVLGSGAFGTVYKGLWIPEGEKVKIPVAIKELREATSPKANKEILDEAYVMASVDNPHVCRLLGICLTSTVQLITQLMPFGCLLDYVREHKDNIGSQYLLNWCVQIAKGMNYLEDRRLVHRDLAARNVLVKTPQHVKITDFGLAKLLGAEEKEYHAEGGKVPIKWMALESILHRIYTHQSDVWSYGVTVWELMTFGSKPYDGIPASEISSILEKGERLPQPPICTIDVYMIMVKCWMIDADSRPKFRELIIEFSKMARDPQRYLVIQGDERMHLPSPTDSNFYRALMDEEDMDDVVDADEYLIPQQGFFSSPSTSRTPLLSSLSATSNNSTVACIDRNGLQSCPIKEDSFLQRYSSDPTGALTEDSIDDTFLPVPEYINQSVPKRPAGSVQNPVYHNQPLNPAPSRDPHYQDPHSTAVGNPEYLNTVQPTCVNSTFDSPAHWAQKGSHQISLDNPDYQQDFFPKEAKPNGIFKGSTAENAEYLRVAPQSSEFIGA

As for `CCC(=O)[C@@]1(O)C(=O)N2C(=C3C(=O)OCC[C@@H]31)N(Cc1ccccc1)C(C)=C(C(=O)OC)[C@H]2c1ccccc1`, the composite z-score in [1] is 0.413; in [2] it was -0.302; in assay [3], -0.624; in [5], 0.241; in assay [6] it was 0.554; in assay [7] it was 0.43. In addition, the values for the composite z-score in assay [8], in assay [9] and in assay [10] were 0.429, 0.873 and -0.0748, respectively. Also, the z-score in assay [4] is 0.501 (inactive).
Regarding `COc1cccc([C@H]2Oc3ccc(OC)cc3C(=NO[C@H](C)c3cn([C@H](CO)Cc4ccccc4)nn3)[C@@H]2O)c1`, the composite z-score in assay [1] is -0.42; in [2], -0.561; in [3], -0.0229; in assay [5] it was 0.0546; in assay [6] it was -0.617; in assay [7], -0.0537. The composite z-score in assay [8] was -0.0403; in [9] it was -0.28; in [10] it was 0.548. For the same compound, the z-score in [4] is 0.397 (inactive).
For `CC(CCC(=O)OC[C@H]1O[C@H](C#Cc2ccccc2)C=C[C@@H]1Oc1ccc(C)cc1)=NO[C@H](C)c1cn([C@H](CO)Cc2ccccc2)nn1`, the composite z-score in assay [1] is 0.708; in assay [2], -0.164; in assay [3], -0.532; in assay [5], 0.17; in [6], 0.197; in assay [7], 0.217. The values for the composite z-score in assay [8], in [9] and in assay [10] were 1.12, 0.655 and 0.282, respectively. Moreover, the z-score in assay [4] is 0.448 (inactive).
`C=Cc1ccc([C@H]2N[C@H](C(=O)O)CC[C@@H]2C)cc1`: the composite z-score in assay [1] is -0.642; in assay [2], 0.178; in assay [3], 0.02; in [5], 0.741; in [6] it was -0.88; in assay [7], 0.14. In addition, the results for the composite z-score in assay [8], in [9] and in assay [10] were 0.505, 0.723 and 0.363, respectively. Further, the z-score in assay [4] was 0.0747 (inactive).
As to `C#CCCCON=C1C[C@@H](O)[C@@H](O)[C@@H]2[C@@H]3C(=O)N(CCC(=O)OCC)C(=O)[C@@H]3CC[C@H]12`, the composite z-score was 1 in [1]; 0.286 in assay [2]; -0.491 in assay [3]; 0.628 in assay [5]; 0.814 in assay [6]; 0.542 in [7]. Also, the composite z-score in assay [8] is 1.16; in assay [9] it was 0.389; in assay [10], -0.422. Also, the z-score in [4] was -1.79 (inactive).
For the compound `CC(CCN1CCc2nc(-c3ccccc3)c(-c3ccccc3)cc2C1)=NOC[C@@H](O)[C@H]1O[C@@H]2OC(C)(C)O[C@@H]2[C@H]1O`, the composite z-score in [1] was 0.525; in assay [2] it was -0.414; in assay [3], -0.395; in assay [5], 0.743; in assay [6] it was 0.587; in assay [7] it was 0.28. Also, the results for the composite z-score in assay [8], in assay [9] and in [10] were 0.583, 0.341 and 0.376, respectively. Further, the z-score in assay [4] was 0.662 (inactive).
As to `CO[C@H]1COC(=O)CCC[C@@H](C)[C@H](OC)COC(=O)[C@@H]2CCCN2C(=O)CC=C[C@@H]1C`, the composite z-score is 1.78 in assay [1]; -0.313 in assay [2]; -0.959 in assay [3]; 0.269 in assay [5]; 0.482 in [6]; 0.802 in [7]. Besides, the composite z-score in [8] is 1.02; in [9], 1.16; in [10] it was 1.26. The z-score in assay [4] is -0.599 (inactive).
`CCOC(=O)[C@H](CC(C)C)NC(=O)CCC1CC(OC(=O)NCc2cccc3ccccc23)CC2(CCCC(COC(=O)NCCOc3ccccc3)O2)O1` (stereo not given in full): the composite z-score in [1] is 0.951; in assay [2], -0.246; in assay [3] it was -0.383; in [5], 0.658; in assay [6] it was 1.03; in assay [7], 0.557. In addition, the composite z-score was 0.887 in assay [8], 0.344 in assay [9] and 0.184 in assay [10]. Besides, in [4], the z-score was -1.87 (inactive).
`C[C@@H]1CC[C@H]2C(=O)O[C@@H](Cc3ccccc3)CN2[C@H]1c1ccc(Br)cc1`: the composite z-score in assay [1] was 0.666; in assay [2], 0.14; in assay [3] it was -0.246; in assay [5], 0.383; in [6], 0.177; in [7] it was 0.389. Besides, the composite z-score in assay [8] is 0.416; in [9], 0.783; in [10] it was 0.619. The z-score in assay [4] is -0.387 (inactive).
As for `CC[C@@H](c1ccccc1)n1c(=O)n2n(c1=O)[C@H]1[C@H](O)[C@@H]3O[C@@H]3C(=NOC[C@@H](O)COCc3ccco3)[C@H]1CC2`, the composite z-score in assay [1] was 1.27; in assay [2] it was -0.455; in assay [3], -0.773; in assay [5] it was 0.145; in [6], -0.693; in [7], -0.264. In addition, the composite z-score was -0.378 in [8], 0.239 in assay [9] and 1.09 in assay [10]. In addition, the z-score in assay [4] is 3.16 (inactive).
With `CCN1C(=O)[C@H]2[C@H]3[C@H](O)[C@H](O)CC(=O)[C@@H]3CC[C@H]2C1=O`, the composite z-score in assay [1] is 0.677; in assay [2], -0.22; in assay [3] it was -0.478; in assay [5], 0.492; in [6] it was 0.692; in [7], 0.555. Further, the composite z-score was 0.688 in assay [8], 0.396 in assay [9] and -0.167 in [10]. Besides, the z-score in assay [4] was -0.0387 (inactive).
`CON=C[C@@H](C)[C@H](OCc1ccccc1)C(C)C`: the composite z-score in [1] is -0.187; in assay [2], -0.152; in assay [3], -0.225; in assay [5], 0.0578; in assay [6] it was -0.594; in assay [7] it was 0.327. The results for the composite z-score in assay [8], in assay [9] and in [10] were 0.122, 0.312 and 0.216, respectively. Moreover, the z-score in [4] was -0.829 (inactive).
Turning to `O=C(NN=C1C[C@@H](O)[C@@H](O)[C@@H]2[C@@H]3C(=O)N(C[C@@H]4CCCO4)C(=O)[C@@H]3CC[C@@H]12)OCc1ccccc1`, the composite z-score was 0.789 in [1]; -0.32 in assay [2]; -0.916 in assay [3]; 0.127 in assay [5]; 1.09 in assay [6]; 0.509 in assay [7]. In addition, the composite z-score in [8] was determined as 0.0972; in [9], 0.486; in assay [10] it was 0.781. For the same compound, the z-score in assay [4] was -1.03 (inactive).
Consider `CCCNC(=O)OC[C@H]1O[C@H](CCON=C(C)C)C=C[C@@H]1Oc1ccc(OC)cc1`, for which the composite z-score in assay [1] is 0.415; in assay [2], 0.325; in assay [3] it was 0.707; in [5] it was 0.325; in assay [6], -0.515; in assay [7], -0.0864. For the same compound, the composite z-score was -0.125 in [8], -0.288 in assay [9] and 1.23 in assay [10]. Besides, the z-score in [4] was -0.0557 (inactive).
As to `O=C1[C@H]2[C@H]3[C@H](O)[C@H](O)CC(=NOCc4ccccc4)[C@@H]3CC[C@H]2C(=O)N1Cc1ccc2c(c1)OCO2`, the composite z-score in [1] was 0.0183; in assay [2], -0.225; in assay [3], -0.453; in [5] it was 0.32; in [6], -0.0163; in [7], 0.317. Further, the composite z-score in assay [8] was 0.517; in assay [9], 0.472; in [10], 0.45. In addition, the z-score in assay [4] is 0.631 (inactive).
For the compound `CC(CCN1CCCc2nc(C)c(C)cc21)=NO[C@@H](C)c1cc(-c2c(C)cc(C)cc2C)no1`, the composite z-score in [1] was 0.739; in [2], 0.0311; in assay [3], -0.648; in assay [5], 0.322; in assay [6] it was 0.525; in assay [7], -0.0398. In addition, the results for the composite z-score in assay [8], in assay [9] and in assay [10] were 0.293, 0.41 and 0.881, respectively. The z-score in assay [4] is -0.408 (inactive).
